# In all, about 310,000 compounds went through this assay and about 14,000 (4.5%) showed an effect of 50% or more. Effects have a minus sign here. Many of the other results were omitted from the sample, so strong results are more common in it than they were.
# Target: human ether-à-go-go-related gene (hERG) potassium channel (human, UniProt Q12809)
# Assay: primary screen, population patch clamp on CHO cells stably expressing hERG; higher = less effect of the substance
# 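Further: peak tail current of the secondary pulse compared with the same well before compound.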
# Chain of human ether-à-go-go-related gene (hERG) potassium channel (Q12809 whole entry, looked up): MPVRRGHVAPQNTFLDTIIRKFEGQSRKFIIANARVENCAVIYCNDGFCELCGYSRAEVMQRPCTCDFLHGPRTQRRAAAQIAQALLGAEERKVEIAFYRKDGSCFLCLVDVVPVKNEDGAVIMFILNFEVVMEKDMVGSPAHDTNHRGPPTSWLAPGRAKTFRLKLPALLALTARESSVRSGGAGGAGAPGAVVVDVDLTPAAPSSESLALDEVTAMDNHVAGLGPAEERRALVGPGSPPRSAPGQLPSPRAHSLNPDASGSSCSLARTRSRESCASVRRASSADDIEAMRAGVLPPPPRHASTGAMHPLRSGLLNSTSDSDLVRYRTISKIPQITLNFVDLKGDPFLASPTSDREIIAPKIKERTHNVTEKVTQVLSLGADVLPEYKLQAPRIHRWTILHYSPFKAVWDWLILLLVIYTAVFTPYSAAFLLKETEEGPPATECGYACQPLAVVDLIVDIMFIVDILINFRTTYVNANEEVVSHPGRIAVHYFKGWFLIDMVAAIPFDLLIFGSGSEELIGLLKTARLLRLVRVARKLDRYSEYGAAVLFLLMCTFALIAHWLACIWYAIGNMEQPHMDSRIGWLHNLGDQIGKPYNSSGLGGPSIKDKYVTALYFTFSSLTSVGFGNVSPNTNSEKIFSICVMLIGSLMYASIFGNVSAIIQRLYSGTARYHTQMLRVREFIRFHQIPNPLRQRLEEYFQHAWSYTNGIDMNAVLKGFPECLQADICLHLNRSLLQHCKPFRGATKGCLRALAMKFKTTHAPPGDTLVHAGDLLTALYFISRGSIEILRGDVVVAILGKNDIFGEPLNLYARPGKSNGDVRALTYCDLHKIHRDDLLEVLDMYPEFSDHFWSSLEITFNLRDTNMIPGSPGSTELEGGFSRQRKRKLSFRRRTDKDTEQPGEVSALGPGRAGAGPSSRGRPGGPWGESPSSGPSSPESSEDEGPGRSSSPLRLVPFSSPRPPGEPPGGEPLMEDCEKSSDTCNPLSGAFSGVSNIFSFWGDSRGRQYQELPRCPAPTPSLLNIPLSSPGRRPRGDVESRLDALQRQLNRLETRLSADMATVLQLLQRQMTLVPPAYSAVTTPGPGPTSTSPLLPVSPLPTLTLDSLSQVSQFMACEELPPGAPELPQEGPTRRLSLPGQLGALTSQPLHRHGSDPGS
row,Compound,"hERG current change (%, negative = inhibition) at 10uM [%]"
1,CCc1ccc(Nc2cc(C(=O)NCCCN3CCOCC3)c3ccccc3n2)cc1,-35.5
2,CCOC(=O)C1CCN(C(=O)c2ccc(OCC)c(OCC)c2)CC1,-79.4
3,COc1cccc(CNC(=O)C23CN(Cc4ccccc4)CC2C(c2ccc([N+](=O)[O-])cc2)=NO3)c1 (stereo not shown),-52.1
4,CC(C)(C)NC(=O)c1cc(-c2ccccc2)n[nH]1,11.5
5,Cc1ccc(NC(=O)N2CCCc3ccccc32)cc1,-6.25
6,CCN(c1ccccc1)S(=O)(=O)c1ccc(C(=O)N(CCN(C)C)c2nc3c(F)cc(F)cc3s2)cc1.Cl,-54.7
7,COc1ccc(C(=O)NC2CC2)cc1OC1CCN(C/C=C/c2ccccc2)CC1,-79.9
8,COc1ccc(N2CCN(CC(O)COC(c3ccccc3)c3ccccc3)CC2)cc1 (stereo not shown),-64.9
9,O=C1N=C(N2CCOCC2)S/C1=C/c1ccc(-c2ccc(F)cc2)o1,2.43
10,Cc1ccc(NS(=O)(=O)c2cccc(C(=O)NCC3(N(C)C)CCCCC3)c2)cc1,-22.4
11,COc1ccc(-n2cc(-c3ccccc3)[n+]3c2CCCCC3)cc1.[Br-],-19.3
12,CCN(CC)c1ccc(/C=C(/C#N)C(=O)NC(C)C)o1,-1.68
13,O=S(=O)(c1ccc(Cl)cc1)c1nc(-c2ccccc2F)oc1NCCN1CCOCC1,-67
14,COc1ccc(C(=O)N2CCC(O)(c3ccc(Cl)cc3)CC2)cc1OC,-51.9
15,C/C(=N/NC(=O)CNC(=O)Cc1ccc(Cl)cc1)c1ccco1,4.04
16,CCc1nnc(NC(=O)c2cc(C)oc2C)s1,-10
17,O=C(CCC1CCN(C(=O)c2ccccc2Cl)CC1)NCc1ccc(F)cc1,-18.9
18,CN(CCCNC(=O)CSc1cc(=O)n(C)c2cc(Cl)ccc12)Cc1ccccc1,-63.5
19,COc1ccc(-n2cc3ccc([N+](=O)[O-])cc3n2)cc1,7.2
20,CC(C)(C)c1nc(CN2CCCCC2)cc(CN2CCCCC2)c1O,-24.2
21,Cc1cc(C)cc(-n2c(SCC(=O)NCc3ccc4c(c3)OCO4)nc3ccccc3c2=O)c1,15.9
22,CC1=NN(c2ccccc2)C(=O)/C1=C/c1c(O)n(-c2ccc(F)cc2)[nH]c1=O,46
23,COc1ccc(CCNC(=O)C2CC2)cc1,0.64

row,Compound,"hERG current change (%, negative = inhibition) at 10uM [%]"
1,[Cl-].c1ccc(-c2c[nH]c3[n+]2CCCCC3)cc1,-2.27
2,COc1ccc(CNc2ncc(-c3ccccc3)n2C)c(OC)c1OC.O=C(O)C(=O)O,-44.1
3,CC(C)(C)NC(=O)CN(c1cccc([N+](=O)[O-])c1)S(=O)(=O)c1ccccc1,-11.5
4,CCC(=O)c1ccc(OCC(=O)OCC(=O)N2c3ccccc3NC(=O)C2(C)C)cc1,2.82
5,O=S(=O)(Nc1nc2ccccc2nc1NCc1ccco1)c1cccs1,4.13
6,CCCc1cc(C(=O)N2CCCC(N3CCN(c4ccccc4C)CC3)C2)n(C)n1 (stereo not shown),-35.8
7,O/N=C/c1cn(-c2ccccc2)nc1-c1cccnc1,-31.6
8,O=C(N/N=C/c1cccs1)c1ccco1,11.8
9,CN1/C(=C\C=N\O)C(C)(C)c2ccccc21,17.1
10,O=C(NC1CCSc2ccccc21)c1cccc([N+](=O)[O-])c1 (stereo not shown),-21.1
11,NC(=O)COC(=O)CC12CC3CC(CC(Br)(C3)C1)C2,24.6
12,CCn1c(CCCNC(=O)c2ccc(F)cc2)nc2ccccc21,-41.3
13,CCC(Sc1nccn1C)C(=O)Nc1ccc(Cl)cn1 (stereo not shown),5.78
14,CCC1=C([N+](=O)[O-])C(c2ccc3c(c2)OCO3)NC(=O)N1 (stereo not shown),16
15,O=C(NC1CCCCC1)C(c1ccco1)N(Cc1cccnc1)C(=O)C1COc2ccccc2O1 (stereo not shown),-18.8
16,Cc1cccc(C)c1NC(=O)CN1CCc2ccccc2C1,8.31
17,CSCCCNC(=S)Nc1cccc(S(=O)(=O)NC2=NCCC2)c1,32.8
18,Cc1cccc(Sc2nc(-c3ccccc3)ncc2C(=O)O)c1,11.7
19,Cc1ccc(CSCc2ccc(C(=O)NC3CCCC3)o2)cc1,-18.2
20,CCC(CO)NCc1ccc(OCC(=O)Nc2cccc(C(F)(F)F)c2)c(OC)c1 (stereo not shown),-43.6
21,COc1ccc(OCCN2CCN(C(=O)c3ccc(OC(F)F)c(OC)c3)CC2)cc1,-72.6
22,C=CCn1c(COc2ccc(Cl)cc2)nnc1SCC(=O)Nc1ccc(S(N)(=O)=O)cc1,-9.02
23,Clc1ccc(OCCCn2cncn2)cc1Cl,-12.2

row,Compound,"hERG current change (%, negative = inhibition) at 10uM [%]"
1,CCN(CCCNC(=O)Cn1ncc2c([nH]c3ccc(C)cc32)c1=O)Cc1ccccc1,-58.5
2,CN(c1ccc(C(=O)NC2CCCC2)cc1)S(=O)(=O)c1ccc(Cl)cc1,16.2
3,COc1ccc(CN2C(=O)CCC(C(=O)O)C2c2ccccc2)cc1 (stereo not shown),25.6
4,CC(C)(C)NCC(O)COc1cccc2[nH]c(=O)[nH]c12.Cl (stereo not shown),7.11
5,Clc1ccc(OCCCc2nc(-c3ccncc3)no2)c(Cl)c1,-0.0206
6,O=C(NCc1cccc(Br)c1)C1CC2Cn3c(nc4ccccc43)C2N1c1ccccc1 (stereo not shown),-20.5
7,CCOc1ccc(S(=O)(=O)N2CCC(C(=O)N3CCN(c4ccccc4)CC3)CC2)cc1,-18
8,CCOc1ccccc1CNn1cnnc1,2.62
9,COC(=O)CCCC(=O)N1CCC(CCC(=O)NC2CC2)CC1,16.6
10,COc1ccc(NC2CCCN(C(=O)c3cccc(C)n3)C2)cc1OC (stereo not shown),18.5
11,O=C1OC/C(=C(/O)c2ccc(Cl)cc2)C1=O,17
12,CCOc1ccc(S(=O)(=O)N2CCN(C(=O)c3ccncc3)CC2)cc1,4.67
13,CCOC(CNC(=O)c1cccn2c(=O)c3cc(Cl)ccc3nc12)OCC,-7.16
14,Cc1nn(Cc2ccc(Cl)cc2Cl)c(C)c1NC(=O)C1C2CCC(O2)C1C(=O)O (stereo not shown),-9.88
15,CCOC(=O)C1CCCN(C2=NC(=O)/C(=C/c3ccc(N(C)C)cc3)S2)C1 (stereo not shown),-24.9
16,Cc1ccc(C(=O)CSc2cc(C)[nH]c(=O)n2)cc1,6.76
17,COc1ccc(-c2c(C(C)=O)c(C)nc3sc4c(=O)[nH]nnc4c23)cc1,8.95
18,CC1=NN(C(=O)c2nn(C)cc2Br)C(O)(C(F)(F)F)C1 (stereo not shown),10.3
19,O=C(NCCCn1ccnc1)C(Cc1ccc([N+](=O)[O-])cc1)N1C(=O)c2ccccc2C1=O (stereo not shown),-62.3
20,CCCc1ncc(CN2CCC(C(=O)Nc3cccc(-c4cscn4)c3)CC2)cn1,-34.9
21,CCCN1CCN(C(=O)c2nn(-c3ccc(OC)cc3)c(=O)c3c2c2ccccc2n3C)CC1,-3.71
22,COc1ccc(S(=O)(=O)N2CCOCC2)cc1NC(=O)CSc1ncnc2ccccc12,-50.4
23,CN(Cc1ccccc1)C(=S)Nc1ccc2nc3n(c(=O)c2c1)CCCCC3,-78.1

row,Compound,"hERG current change (%, negative = inhibition) at 10uM [%]"
1,Cc1nnc(SC(C)C(=O)Nc2ccc(S(=O)(=O)N3CCCCC3)cc2)s1 (stereo not shown),-18.4
2,COc1cc(C(=O)NCC2(N(C)C)CCCCC2)ccc1OCc1ccccc1,-59.7
3,O=C(N/N=C/c1cccc(F)c1)c1csc2c1CCCC2,-30
4,COC(=O)C1=C(C)N(Cc2ccccc2)C(=NCc2ccc(OC)cc2)N[C@H]1c1cccc(F)c1,6.76
5,CSc1ncc(C(=O)Nc2cccc(C)c2C)c(C)n1,9.56
6,CCN1C(=O)C(CC(=O)Nc2ccc(F)cc2)N(CCc2ccc(OC)cc2)C1=S (stereo not shown),-0.637
7,CCOC(=O)c1cc2c(=O)n3ccccc3nc2n(CCOC)c1=NC(=O)c1c(-c2c(F)cccc2Cl)noc1C,2
8,COc1ccc(/C=C(/NC(=O)c2ccccc2)C(=O)NCCN2CCOCC2)cc1OC,11.6
9,CCn1cc(C(=O)N2CCN(c3ccc([N+](=O)[O-])cc3)CC2)c(=O)c2ccc(C)nc21,-70.9
10,Cc1nonc1C1CCCN1Cc1cn[nH]c1-c1ccc(-c2ccccc2)cc1 (stereo not shown),-24.6
11,COc1ccccc1C(=O)Nc1ccnn1C1CCN(Cc2cn(C)c3ccccc23)CC1,-83.6
12,COc1ccc(S(=O)(=O)N2CCOCC2)cc1NC(=O)CSc1ccc(F)cc1,-42.6
13,Cn1c(-c2ccccc2)cnc1NCc1ccc(-c2ccccc2)cc1.O=C(O)C(=O)O,-10.4
14,CN(Cc1ccccc1OCCO)CC1CCCN(CCc2ccc(Cl)cc2)C1 (stereo not shown),-66.9
15,O=C(CSc1nnc2ncccn12)Nc1cccc2ccccc12,5.09
16,CCOc1ccc(-n2cc(C(=O)N3CCN(C)CC3)c3cc(OC)c(OC)cc3c2=O)cc1,4.98
17,COc1ccc(-c2noc3c2-c2nc(-c4ccc(Cl)cc4)sc2CC3)cc1,9.5
18,O=C(COc1ccccc1Cl)Nc1ccc(C(=O)c2ccc(C(=O)O)cc2)cc1,11.7
19,Cc1cccc(NC(=O)CN2CCOCC2)c1C,13.9
20,COc1ccc2[nH]c3c(=O)n(CCCCC(=O)NCCC(C)C)c(=S)[nH]c3c2c1,16.3
21,CCOc1ccc([N+](=O)[O-])cc1CNCCc1ccccc1.Cl,-45.5
22,O=C(C1=C[C@@H](c2ccccc2)C[C@@H](OCCCCO)O1)N1CCN(Cc2ccc3c(c2)OCO3)CC1,-55.2

# Reference: PMC4336329 (PLoS ONE, 2015)
